Compound activity as filed in PubChem BioAssay.
A selection: hits, their analogues and other compounds. The true share with any hit is near 12%.
Pf growth 48h: P. falciparum growth inhibition at 48 hours (one generation); P. falciparum luciferase growth in erythrocytes, 48 h; Potency, µM (highest dose often 28.7 µM), actives largely listed as inhibitors; 5.9% of 310,000 active; AID 504832
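Here the parasites carry a stable luciferase gene and grow inside erythrocytes in Albumax-based RPMI medium with compound for one erythrocytic cycle. Activity is scored as loss of luminescent signal.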
Sm TGR block: inhibitors of Schistosoma mansoni thioredoxin glutathione reductase; purified TGR, DTNB reduction, TNB absorbance 405 nm; Potency, µM (highest dose often 114 µM), usual class: inhibitors; 3% of 360,000 active; further: nearly all actives have a fitted effect of over 60% in size
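TGR 20 nM + NADPH 100 uM (dispensed conc.), cpd preinc 15 min RT; start with NADPH (500 uM addition) then DTNB (15 mM addition). Kinetic TNB absorbance, 405 nm filter. Four-parameter Hill fit across titration.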
Pf growth 96h: inhibits malaria parasite growth, 96 h; Potency, µM (titrated, usually from 28.7 µM), actives largely listed as inhibitors; AID 504834; P. falciparum luciferase reporter growth, 96 h; 6.9% of 320,000 active
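Infected RBCs, 2% Hct / 0.05% parasitemia final; luciferase-reporter P. falciparum; cpd 96 h, 37 C, 5% CO2; luciferase detection reagent; luminescence.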
SARS PLP yeast: inhibitors of SARS-CoV papain-like protease in yeast. S. cerevisiae expressing SARS-CoV PLpro, growth rescue. Potency, µM (titrated, usually from 32.9 µM), most hits filed as activators. 0.19% of 330,000 active; calls by dose curve; further: nearly all actives have a fitted effect of over 55% in size
Each line names hits and unclear results; the compound was inactive in the other large screens. Unless noted, the call rests on the fitted dose curve; in most records, active means well fitted curve in the direction sought with a large enough effect; inconclusive means small, poorly fitted or top-dose-only effect, or another doubt; inactive means no such curve, though single readings can be large; an effect the other way counts as inactive or inconclusive.

COc1cc(OC)c(C2CC(=O)N3CN(c4ccc(C)cc4)CSC3=C2C#N)cc1OC (stereo not drawn)	Sm TGR block 8.9µM
COC(=O)c1ccc2c(c1)sc(=NC(=O)c1ccc(S(=O)(=O)N3CCCCC3)cc1)n2C	none (no result: Pf growth 48h, Pf growth 96h, SARS PLP yeast)
O=C(COc1ccc(F)cc1)Nc1cc(S(=O)(=O)N2CCCCC2)ccc1N1CCCCC1	Pf growth 48h 3.7µM, Pf growth 96h 7.4µM
O=c1c2oc3ccccc3c2n(Cc2ccc(Cl)cc2)c(=O)n1Cc1ccc2c(c1)OCO2	none (no result: Pf growth 48h, Pf growth 96h, SARS PLP yeast)
CCOCCCNC(=O)c1cc2c(=O)[nH]c3ccccc3c2n1C	none (no result: Pf growth 48h, Pf growth 96h, SARS PLP yeast)
CCOC(=O)C1=C(CC)Nc2ccccc2N=C1NC(=O)c1ccc(S(=O)(=O)N2CCOCC2)cc1	Pf growth 48h inconclusive, Pf growth 96h 15µM
CCOC(=O)C1(C)C=C(Nc2cccc(C(=O)O)c2)C(=O)N1c1cccc(C(=O)O)c1 (stereo not drawn)	none (no result: Pf growth 48h, Pf growth 96h, SARS PLP yeast)
COc1ccc(-c2noc(CN(C)Cc3ccc(C)o3)n2)cc1	Sm TGR block 35.5µM, SARS PLP yeast inconclusive
Cc1ccc(S(=O)(=O)Nc2cc3c(cc2C#N)OCO3)cc1C(N)=O	none
COc1cc2c(cc1NC(=O)CN(C)Cc1ccc(OC)c(OC)c1)oc1ccccc12	Pf growth 48h 9.28µM, Pf growth 96h 7.38µM
O=S(=O)(NCc1ccccc1)[C@@H]1CC2C=CC1C2 (stereo partly drawn)	none
CCc1nnc2n1N=C(c1ccccc1)CS2	Sm TGR block 45µM
CCOC(=O)[C@@H]1[C@H]2COc3ccccc3[C@@H]2N2C(=O)N(c3cccc(Cl)c3)C(=O)[C@@]12C	Pf growth 96h 10.4µM
Fc1ccc(NC(=S)N2CCN(c3cccc(C(F)(F)F)c3)CC2)cc1	none
CC(=O)OCC#CCSc1nc2ccccc2n1C	SARS PLP yeast 22µM
CCCCn1c(SCC(=O)Nc2cccc(OC)c2)nc2ccc(N3CCOCC3)cc2c1=O	Pf growth 48h 9.3µM (no result: Pf growth 96h)
COc1cccc(C(=O)NC2CC3CCCC(C2)N3CC(=O)Nc2ccccc2)c1 (stereo not drawn)	Pf growth 48h 5.2µM, Pf growth 96h inconclusive
COCC1CCN(C(=O)C2CCC(=O)N(Cc3cccc(F)c3)C2)CC1 (stereo not drawn)	SARS PLP yeast inconclusive
CCOC(=O)N1CCN(S(=O)(=O)N2CCCC(C(=O)NCc3ccccc3Cl)C2)CC1 (stereo not drawn)	Pf growth 96h 12µM
CCOC(=O)c1cccc(NC(=O)CCS(=O)(=O)c2ccc3c(c2)CCN3C(=O)CC)c1	none (no result: Pf growth 48h, Pf growth 96h, SARS PLP yeast)
Cc1c(NC(=O)COC(=O)c2c3c(nc4ccccc24)CCCC3)c(=O)n(-c2ccccc2)n1C	Pf growth 96h inconclusive
CCN(CC)c1nc(Nc2ccccc2)nc(Oc2ccc(C(=O)OC)cc2)n1	none
O=C1c2cccc3c([N+](=O)[O-])ccc(c23)C(=O)N1c1ccc(Cl)cn1	Sm TGR block 14µM
O=C1CS/C(=N\N=C\c2ccco2)N1c1ccccc1	Sm TGR block 14µM
Cc1ccc(-c2nnc(NCc3nc4ccccc4[nH]3)c3ccccc23)cc1S(=O)(=O)N(C)C	Pf growth 48h 13.1µM, Pf growth 96h inconclusive
Cc1cccc(N2N=C(C(=O)N3Cc4ccccc4CC3C(N)=O)CCC2=O)c1 (stereo not drawn)	none (no result: Pf growth 48h, Sm TGR block, Pf growth 96h)
CC(C)C[C@@H]1NC(=O)[C@H](Cc2ccccc2)N(C)C(=O)[C@H](C)NC(=O)c2ccccc2NC(=O)[C@H](Cc2ccc(O)cc2)N(C)C1=O	Pf growth 48h 3.7µM, Pf growth 96h inconclusive
Cc1noc(C)c1C(=O)Nc1c(F)cc(F)cc1Br	none
COC(=O)c1ccc(N)c(N=CC2=C(O)CC(C)(C)CC2=O)c1	none
O=C(/C=C/c1ccco1)OCc1nnc(-c2ccc(Cl)cc2)o1	Sm TGR block 11.2µM
O=C(Cn1nc(-c2cccc(Cl)c2)ccc1=O)NCC1COCCO1 (stereo not drawn)	none
CCCCNc1oc(-c2ccc(OC)cc2)nc1S(=O)(=O)c1ccccc1	Sm TGR block 32µM (no result: Pf growth 96h)
COC(=O)c1cc(NC(=O)c2cc(-c3ccccc3Cl)oc2C(F)(F)F)ccc1N1CCOCC1	Pf growth 48h inconclusive, Pf growth 96h inconclusive
C/C(=N\NC(=O)C1(C)CC1(Br)Br)c1ccc([N+](=O)[O-])cc1 (stereo not drawn)	Pf growth 48h inconclusive, Pf growth 96h inconclusive
O=C(NCc1ccccc1)C(c1ccc(F)cc1)N(Cc1ccc2c(c1)OCO2)C(=O)Cn1nnc(-c2cccs2)n1 (stereo not drawn)	Pf growth 48h 10.4µM
CCOC(=O)c1noc2nc(C)n(Cc3cccc(C#N)c3)c(=O)c12	none (no result: Pf growth 48h, Pf growth 96h, SARS PLP yeast)
O=C(CC(=O)NC1CCCCC1)N/N=C/c1ccc(Cl)cc1	Pf growth 96h 4.65µM
COc1cccc(CNC(=O)C(=O)NCC(c2ccc3c(c2)OCO3)N2CCOCC2)c1 (stereo not drawn)	none (no result: Pf growth 48h, Pf growth 96h, SARS PLP yeast)
C[C@H](NC(=O)c1ccc(C(C)(C)C)cc1)C(=O)N1CCOCC1	none (no result: Pf growth 48h, Sm TGR block, Pf growth 96h)
CCN=C1SC(CC(=O)Nc2ccc(N3CCOCC3)cc2)C(=O)N1CC (stereo not drawn)	none (no result: Pf growth 96h)
COc1ccccc1-c1nc(C#N)c(N2CC(C)CC(C)C2)o1 (stereo not drawn)	Sm TGR block 1.1µM, Pf growth 96h inconclusive
COc1ccc(CCNC(=O)CCc2c(C)nc3c4cccnc4nn3c2C)cc1OC	none (no result: Pf growth 48h, Pf growth 96h, SARS PLP yeast)
Cc1cccc(C)c1OCc1cc(C(=O)N2CCN(c3ccc(F)cc3)CC2)no1	Pf growth 96h inconclusive
Cc1ccc(Cn2c(CN3CCN(c4cccc(Cl)c4)CC3)nc3c2c(=O)n(C)c(=O)n3C)cc1	none (no result: Pf growth 48h, Pf growth 96h, SARS PLP yeast)
NS(=O)(=O)c1ccc(N/N=C/c2ccccc2C(=O)O)c([N+](=O)[O-])c1	none
CCOc1cc(/C=C2\N=C(C)OC2=O)cc(Br)c1OCC(=O)OC	Pf growth 48h inconclusive, Sm TGR block 25µM, Pf growth 96h inconclusive
CC(=O)[C@@H]1[C@@H]2C(=O)N(c3ccc(F)c(Cl)c3)C(=O)[C@@H]2C2c3ccccc3C=CN21 (stereo partly drawn)	Pf growth 48h inconclusive, Sm TGR block 35µM, Pf growth 96h inconclusive
CCc1nnc(NC(=O)Cc2ccc(OC)c(OC)c2)s1	none (no result: Sm TGR block)
O=C1NN(c2cccc(Br)c2)C(=O)/C1=C\c1ccc(N2CCOCC2)cc1	Pf growth 96h inconclusive
COc1ccc(N(Cc2cc3cc(OC)ccc3[nH]c2=O)S(=O)(=O)c2ccc(NC(C)=O)cc2)cc1	Pf growth 48h 2.3µM, Pf growth 96h 9.3µM
CCC(CC)C(=O)Nc1ccc(OCc2cc(=O)n3c4c(sc3n2)CCCC4)cc1	none (no result: Pf growth 48h, Pf growth 96h, SARS PLP yeast)
N#C/C(=C/c1ccc(F)cc1)S(=O)(=O)c1ccccc1	Pf growth 48h inconclusive
S=C(Nc1ccc(N2CCOCC2)cc1)Nc1ccc2snnc2c1	Sm TGR block 35µM
CCn1ccc2cc(S(=O)(=O)N3CCCN(C(=O)Nc4ccc(C)cc4Cl)CC3)ccc21	none (no result: Pf growth 48h, Pf growth 96h, SARS PLP yeast)
COc1ccc(NC(=O)c2noc3c2CCC3)cc1	none (no result: Pf growth 96h)
Cc1ccc(S(=O)(=O)N(C)C[C@@H]2Oc3ccc(NC(=O)Cn4cnnn4)cc3C(=O)N([C@@H](C)CO)C[C@H]2C)cc1	none (no result: Pf growth 48h, Sm TGR block, Pf growth 96h)
COC1=Cc2c(ccc3ccc(=O)oc23)OC1(C)C	Pf growth 48h 7.38µM (no result: Pf growth 96h)
O=C1c2cccc3c([N+](=O)[O-])ccc(c23)C(=O)N1c1nccs1	Sm TGR block 1.8µM
Cc1cc(=O)nc2c3ccccc3n(C(C)C(=O)Nc3c(F)c(F)c(F)c(F)c3F)n12 (stereo not drawn)	Pf growth 48h 3.29µM
O=C1C2=C(CCCC2)C(=O)N1c1cccc(OCCBr)c1	Sm TGR block 44.7µM, Pf growth 96h inconclusive
Cc1nn(Cc2ccccc2)c(C)c1C(=O)OCC(=O)c1cc(C)n(C2CC2)c1C	Pf growth 48h 15µM (no result: Pf growth 96h)
